According to the supplement of paper PMC11732987, “Enantioselective OTUD7B fragment discovery through chemoproteomics screening and high-throughput optimisation” (Communications Chemistry, 2025):

How the values were obtained:
Assay in all cases: log2 ratio of Biotin-Ahx-Ub-VS probe labelling (fragment/DMSO); higher = less target engagement (more negative = stronger competition), active = hit call of the paper (q ≤ 0.05, log2 ratio ≤ -1)
Settings in all cases: compound concentration: 200 uM; treatment time: 3 h
USP34 = USP34 (UniProt Q70CQ2)
Method in brief: (§1)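 Average log2 ratios of fragment over vehicle were obtained by unpaired t-test from global-median-normalised Spectronaut label-free quantities. Proteins with ≥2 unique peptides were included. HEK293T lysate (495 µg per sample) was treated in triplicate with fragment at 200 µM or vehicle for 3 h, then with Biotin-Ahx-Ub-VS at 0.5 µM final for 1 h, and labelled DUBs were NeutrAvidin-enriched and run by diaPASEF LC-MS/MS.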

USP36 = molecular target: T1, USP36 (UniProt Q9P275)
T1 sequence (whole entry): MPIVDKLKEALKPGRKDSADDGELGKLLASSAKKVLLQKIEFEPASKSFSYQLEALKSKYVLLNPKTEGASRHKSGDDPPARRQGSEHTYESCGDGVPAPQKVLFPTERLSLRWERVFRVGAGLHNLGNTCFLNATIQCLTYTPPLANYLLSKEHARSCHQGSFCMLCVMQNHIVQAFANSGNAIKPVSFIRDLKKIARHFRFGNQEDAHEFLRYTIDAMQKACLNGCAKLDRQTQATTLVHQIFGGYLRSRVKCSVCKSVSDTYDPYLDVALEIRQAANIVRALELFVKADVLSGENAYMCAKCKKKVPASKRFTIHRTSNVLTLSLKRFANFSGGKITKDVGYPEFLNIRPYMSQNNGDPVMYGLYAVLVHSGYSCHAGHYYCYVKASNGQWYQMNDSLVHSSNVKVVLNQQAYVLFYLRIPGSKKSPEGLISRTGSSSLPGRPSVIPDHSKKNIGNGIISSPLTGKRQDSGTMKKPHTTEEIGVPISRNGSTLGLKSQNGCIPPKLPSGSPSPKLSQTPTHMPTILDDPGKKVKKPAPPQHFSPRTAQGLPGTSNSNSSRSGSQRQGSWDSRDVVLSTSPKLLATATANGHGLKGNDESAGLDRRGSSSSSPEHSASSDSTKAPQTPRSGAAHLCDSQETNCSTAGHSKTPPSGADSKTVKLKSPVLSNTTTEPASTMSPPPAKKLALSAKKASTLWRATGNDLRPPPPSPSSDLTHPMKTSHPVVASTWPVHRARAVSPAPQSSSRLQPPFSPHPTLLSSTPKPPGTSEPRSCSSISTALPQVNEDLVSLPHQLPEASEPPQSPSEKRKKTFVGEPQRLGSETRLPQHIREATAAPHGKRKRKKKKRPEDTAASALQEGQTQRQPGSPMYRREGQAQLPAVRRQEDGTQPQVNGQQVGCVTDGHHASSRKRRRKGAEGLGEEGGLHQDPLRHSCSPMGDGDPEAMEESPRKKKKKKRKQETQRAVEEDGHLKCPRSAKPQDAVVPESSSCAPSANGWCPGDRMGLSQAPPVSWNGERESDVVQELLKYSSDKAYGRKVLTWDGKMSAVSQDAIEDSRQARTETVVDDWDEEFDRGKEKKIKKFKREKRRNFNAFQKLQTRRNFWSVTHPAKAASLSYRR
Method in brief: as §1

USP38 = molecular target: T2, USP38 (UniProt Q8NB14)
T2 sequence (whole entry): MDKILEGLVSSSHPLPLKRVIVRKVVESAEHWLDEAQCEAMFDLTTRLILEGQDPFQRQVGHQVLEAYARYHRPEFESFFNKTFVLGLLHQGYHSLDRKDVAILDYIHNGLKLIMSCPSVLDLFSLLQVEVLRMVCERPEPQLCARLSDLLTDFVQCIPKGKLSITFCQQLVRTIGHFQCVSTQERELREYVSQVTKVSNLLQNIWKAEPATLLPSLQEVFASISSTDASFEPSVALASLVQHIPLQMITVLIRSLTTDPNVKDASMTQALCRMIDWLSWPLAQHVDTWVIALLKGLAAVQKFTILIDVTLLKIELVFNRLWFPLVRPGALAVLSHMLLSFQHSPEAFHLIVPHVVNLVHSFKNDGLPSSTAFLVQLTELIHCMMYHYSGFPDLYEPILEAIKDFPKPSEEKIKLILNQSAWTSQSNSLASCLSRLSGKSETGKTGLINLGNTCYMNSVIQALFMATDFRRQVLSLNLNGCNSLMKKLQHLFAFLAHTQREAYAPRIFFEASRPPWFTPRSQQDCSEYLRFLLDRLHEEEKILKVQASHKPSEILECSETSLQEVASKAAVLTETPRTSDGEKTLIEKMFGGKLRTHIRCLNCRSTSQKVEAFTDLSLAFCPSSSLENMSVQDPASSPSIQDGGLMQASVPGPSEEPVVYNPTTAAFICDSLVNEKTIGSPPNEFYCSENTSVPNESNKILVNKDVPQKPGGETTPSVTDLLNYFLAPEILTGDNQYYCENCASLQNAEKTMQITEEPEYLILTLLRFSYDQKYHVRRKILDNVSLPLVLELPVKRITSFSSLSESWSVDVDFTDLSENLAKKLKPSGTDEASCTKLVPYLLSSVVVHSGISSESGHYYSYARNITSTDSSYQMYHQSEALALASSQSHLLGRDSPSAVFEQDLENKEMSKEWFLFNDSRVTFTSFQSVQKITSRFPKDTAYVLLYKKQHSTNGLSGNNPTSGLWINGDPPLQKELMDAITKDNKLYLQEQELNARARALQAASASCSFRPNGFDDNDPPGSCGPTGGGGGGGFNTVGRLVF
Method in brief: as §1

USP39 = molecular target: T3, USP39 (UniProt Q53GS9)
T3 sequence (whole entry): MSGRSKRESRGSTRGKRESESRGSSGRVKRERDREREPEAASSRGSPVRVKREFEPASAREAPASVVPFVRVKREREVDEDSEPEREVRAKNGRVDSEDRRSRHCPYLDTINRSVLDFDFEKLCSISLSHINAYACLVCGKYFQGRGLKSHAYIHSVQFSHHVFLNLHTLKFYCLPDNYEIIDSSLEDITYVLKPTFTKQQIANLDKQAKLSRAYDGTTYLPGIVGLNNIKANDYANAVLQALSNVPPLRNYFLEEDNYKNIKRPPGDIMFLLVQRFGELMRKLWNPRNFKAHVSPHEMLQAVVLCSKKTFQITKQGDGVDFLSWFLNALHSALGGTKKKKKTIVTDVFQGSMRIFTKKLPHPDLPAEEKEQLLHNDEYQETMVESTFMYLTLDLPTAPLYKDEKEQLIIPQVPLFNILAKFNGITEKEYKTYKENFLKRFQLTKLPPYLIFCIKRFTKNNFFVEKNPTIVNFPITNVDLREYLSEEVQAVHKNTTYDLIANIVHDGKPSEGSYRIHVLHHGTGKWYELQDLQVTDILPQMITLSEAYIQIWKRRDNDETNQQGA
Method in brief: as §1

USP4 = molecular target: T4, USP4 (UniProt Q13107)
T4 sequence (whole entry): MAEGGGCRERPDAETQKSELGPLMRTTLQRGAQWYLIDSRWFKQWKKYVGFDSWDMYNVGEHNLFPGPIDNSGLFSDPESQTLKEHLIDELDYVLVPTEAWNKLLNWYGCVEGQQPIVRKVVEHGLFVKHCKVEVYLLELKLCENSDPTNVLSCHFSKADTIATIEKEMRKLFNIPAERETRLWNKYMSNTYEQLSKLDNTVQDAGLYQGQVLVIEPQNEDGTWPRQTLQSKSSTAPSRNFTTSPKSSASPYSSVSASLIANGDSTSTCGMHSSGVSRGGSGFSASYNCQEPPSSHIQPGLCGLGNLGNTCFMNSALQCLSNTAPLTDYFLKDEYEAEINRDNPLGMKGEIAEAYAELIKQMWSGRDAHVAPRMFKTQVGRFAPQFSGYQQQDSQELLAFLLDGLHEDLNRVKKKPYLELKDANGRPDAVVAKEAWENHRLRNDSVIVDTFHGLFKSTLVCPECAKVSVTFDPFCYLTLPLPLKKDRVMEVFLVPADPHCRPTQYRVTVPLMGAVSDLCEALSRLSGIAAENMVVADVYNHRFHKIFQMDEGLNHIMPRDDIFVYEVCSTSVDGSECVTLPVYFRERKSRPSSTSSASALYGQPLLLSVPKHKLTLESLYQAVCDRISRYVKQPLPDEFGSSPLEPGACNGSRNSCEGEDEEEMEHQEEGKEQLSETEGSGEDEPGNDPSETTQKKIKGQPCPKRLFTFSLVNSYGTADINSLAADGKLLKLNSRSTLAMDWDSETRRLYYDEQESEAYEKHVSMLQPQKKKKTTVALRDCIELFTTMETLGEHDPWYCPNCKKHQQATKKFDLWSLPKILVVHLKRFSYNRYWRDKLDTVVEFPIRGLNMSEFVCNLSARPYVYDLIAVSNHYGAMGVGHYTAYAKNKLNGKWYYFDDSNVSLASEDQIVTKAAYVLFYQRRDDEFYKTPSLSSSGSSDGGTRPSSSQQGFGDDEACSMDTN
Method in brief: as §1

Measured: log2 ratio of Biotin-Ahx-Ub-VS probe labelling

Chain of USP34 (Q70CQ2 whole entry, the tested form may be a part): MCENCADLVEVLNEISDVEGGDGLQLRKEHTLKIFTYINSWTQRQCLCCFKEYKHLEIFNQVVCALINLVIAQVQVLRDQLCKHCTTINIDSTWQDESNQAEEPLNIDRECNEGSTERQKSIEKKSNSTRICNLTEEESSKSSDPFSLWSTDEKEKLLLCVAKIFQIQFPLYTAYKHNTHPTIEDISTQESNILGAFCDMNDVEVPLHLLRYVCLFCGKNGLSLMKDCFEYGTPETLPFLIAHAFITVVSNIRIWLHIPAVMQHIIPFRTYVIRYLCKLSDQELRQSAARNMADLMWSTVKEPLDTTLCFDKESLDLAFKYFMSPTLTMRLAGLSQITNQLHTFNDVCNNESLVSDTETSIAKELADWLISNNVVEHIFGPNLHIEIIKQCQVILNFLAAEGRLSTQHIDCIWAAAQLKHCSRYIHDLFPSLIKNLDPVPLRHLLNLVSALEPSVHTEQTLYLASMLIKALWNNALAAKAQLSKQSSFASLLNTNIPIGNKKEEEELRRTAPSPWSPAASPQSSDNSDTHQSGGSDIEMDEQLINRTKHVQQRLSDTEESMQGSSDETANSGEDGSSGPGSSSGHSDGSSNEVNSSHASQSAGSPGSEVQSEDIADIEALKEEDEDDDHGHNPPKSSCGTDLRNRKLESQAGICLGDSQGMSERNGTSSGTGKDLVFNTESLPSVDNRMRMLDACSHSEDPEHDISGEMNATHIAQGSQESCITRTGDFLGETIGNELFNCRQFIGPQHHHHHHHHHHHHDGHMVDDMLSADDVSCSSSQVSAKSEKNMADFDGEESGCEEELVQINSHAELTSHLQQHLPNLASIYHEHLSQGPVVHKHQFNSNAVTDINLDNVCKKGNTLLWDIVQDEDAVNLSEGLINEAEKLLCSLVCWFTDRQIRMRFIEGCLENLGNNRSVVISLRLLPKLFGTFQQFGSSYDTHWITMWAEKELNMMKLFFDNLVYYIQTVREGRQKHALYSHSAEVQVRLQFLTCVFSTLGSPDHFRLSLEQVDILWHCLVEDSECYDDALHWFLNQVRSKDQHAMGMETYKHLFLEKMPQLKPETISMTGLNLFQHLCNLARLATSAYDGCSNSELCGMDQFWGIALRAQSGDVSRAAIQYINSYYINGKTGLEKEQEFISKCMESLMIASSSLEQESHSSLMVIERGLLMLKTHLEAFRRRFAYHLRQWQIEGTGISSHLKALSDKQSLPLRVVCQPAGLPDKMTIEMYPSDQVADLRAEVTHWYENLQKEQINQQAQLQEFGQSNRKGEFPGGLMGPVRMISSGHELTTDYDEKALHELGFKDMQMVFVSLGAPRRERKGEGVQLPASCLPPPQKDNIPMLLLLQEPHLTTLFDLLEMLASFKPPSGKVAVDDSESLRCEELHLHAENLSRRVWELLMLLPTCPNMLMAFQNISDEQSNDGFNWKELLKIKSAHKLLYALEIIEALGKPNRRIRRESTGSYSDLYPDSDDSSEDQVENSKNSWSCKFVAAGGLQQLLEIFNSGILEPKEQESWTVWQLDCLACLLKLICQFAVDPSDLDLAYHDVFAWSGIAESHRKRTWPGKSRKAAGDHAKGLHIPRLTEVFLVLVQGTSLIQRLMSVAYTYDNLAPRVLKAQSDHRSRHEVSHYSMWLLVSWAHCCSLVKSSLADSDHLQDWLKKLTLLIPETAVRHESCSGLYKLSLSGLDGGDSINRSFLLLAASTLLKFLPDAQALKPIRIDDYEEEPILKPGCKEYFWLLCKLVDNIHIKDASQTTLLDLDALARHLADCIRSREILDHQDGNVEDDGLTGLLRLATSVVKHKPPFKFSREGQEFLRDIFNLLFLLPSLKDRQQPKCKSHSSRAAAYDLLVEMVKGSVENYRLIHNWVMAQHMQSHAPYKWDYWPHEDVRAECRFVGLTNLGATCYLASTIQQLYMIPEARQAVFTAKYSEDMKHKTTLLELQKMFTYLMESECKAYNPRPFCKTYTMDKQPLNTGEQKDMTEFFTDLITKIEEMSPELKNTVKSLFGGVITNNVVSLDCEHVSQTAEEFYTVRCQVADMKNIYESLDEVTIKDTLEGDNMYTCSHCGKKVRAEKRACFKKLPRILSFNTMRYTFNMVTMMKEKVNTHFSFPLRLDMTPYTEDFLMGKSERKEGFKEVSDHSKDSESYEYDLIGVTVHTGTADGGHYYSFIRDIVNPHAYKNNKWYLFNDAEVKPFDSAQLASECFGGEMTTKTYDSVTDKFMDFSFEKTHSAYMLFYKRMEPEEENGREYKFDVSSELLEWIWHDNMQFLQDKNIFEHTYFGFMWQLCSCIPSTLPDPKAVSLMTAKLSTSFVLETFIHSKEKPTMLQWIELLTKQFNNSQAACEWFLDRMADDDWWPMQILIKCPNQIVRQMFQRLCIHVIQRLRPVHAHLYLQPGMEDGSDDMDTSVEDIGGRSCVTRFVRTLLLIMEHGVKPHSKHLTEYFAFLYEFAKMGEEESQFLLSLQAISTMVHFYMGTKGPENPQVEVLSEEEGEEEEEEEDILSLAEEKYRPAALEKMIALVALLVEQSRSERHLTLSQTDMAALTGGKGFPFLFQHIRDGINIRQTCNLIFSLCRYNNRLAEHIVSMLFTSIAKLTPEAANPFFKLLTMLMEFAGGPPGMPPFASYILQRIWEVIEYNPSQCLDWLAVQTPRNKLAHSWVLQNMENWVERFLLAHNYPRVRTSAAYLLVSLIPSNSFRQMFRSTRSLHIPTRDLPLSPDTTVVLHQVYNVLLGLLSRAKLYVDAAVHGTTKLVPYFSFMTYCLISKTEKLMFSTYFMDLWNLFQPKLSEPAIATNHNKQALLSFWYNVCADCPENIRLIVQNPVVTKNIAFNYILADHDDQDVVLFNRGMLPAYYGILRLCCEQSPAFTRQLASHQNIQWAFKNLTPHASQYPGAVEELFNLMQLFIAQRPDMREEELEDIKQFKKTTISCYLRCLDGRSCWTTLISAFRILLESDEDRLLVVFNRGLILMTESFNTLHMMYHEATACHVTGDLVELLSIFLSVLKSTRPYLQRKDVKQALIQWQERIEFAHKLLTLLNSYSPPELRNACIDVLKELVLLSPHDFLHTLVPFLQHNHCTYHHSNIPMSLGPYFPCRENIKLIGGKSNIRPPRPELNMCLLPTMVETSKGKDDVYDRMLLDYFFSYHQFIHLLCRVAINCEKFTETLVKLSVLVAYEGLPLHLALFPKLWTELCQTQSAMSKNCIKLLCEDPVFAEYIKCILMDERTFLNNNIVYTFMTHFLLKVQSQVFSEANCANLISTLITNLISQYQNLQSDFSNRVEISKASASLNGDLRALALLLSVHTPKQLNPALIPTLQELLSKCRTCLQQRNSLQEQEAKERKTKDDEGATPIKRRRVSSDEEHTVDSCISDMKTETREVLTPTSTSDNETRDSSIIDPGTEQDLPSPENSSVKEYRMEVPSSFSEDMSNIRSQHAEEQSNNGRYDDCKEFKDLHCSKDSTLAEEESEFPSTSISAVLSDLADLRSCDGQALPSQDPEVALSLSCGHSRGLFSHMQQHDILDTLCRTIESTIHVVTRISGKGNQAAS

COc1ccccc1C(C)NC(=O)CCl (stereo not given)
inactive: USP34 -0.129 | USP36 -0.00263 | USP38 -0.182 | USP39 -0.155 | USP4 -0.226
